PubChem BioAssay AID504832 (National Center for Advancing Translational Sciences (NCATS), 2011)
About 18,000 (5.8%) of roughly 310,000 compounds were called active. Roughly 22% stayed inconclusive and do not appear here. This excerpt belongs to a sample that is enriched for actives. Unmarked numbers belong to inactive results. Calls come from the whole dose curve; as a rule, active = well fitted inhibition curve with a large enough effect; inconclusive = small, poorly fitted or top-dose-only effect, or another doubt; inactive = no such curve, though single readings can be large or run the other way.
% is set by controls: 0 for no effect and ±100 for the full control effect; potency is the fitted concentration of half-maximal effect.

Experiment: Primary qHTS for delayed death inhibitors of the malarial parasite plastid, 48 hour incubation
Settings: P. falciparum luciferase growth in erythrocytes; series mostly up to 28.7 µM; activity change, negative = inhibition: at the top concentration
Outline: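 Read-out is firefly luciferase luminescence from an integrated reporter in P. falciparum, so falling signal marks reduced parasite growth. Infected erythrocytes were at 2% hematocrit and 0.1% parasitemia (final) in Albumax-supplemented RPMI 1640.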
With `CCN1CCN(c2ccc(NC(=O)c3cnccn3)cc2)CC1` the “activity change, negative = inhibition” value was 192%.
In the case of `Cc1cccc2cc(CN(C(=O)c3cccs3)c3ccccc3)c(=O)[nH]c12`, the “activity change, negative = inhibition” value is reported as -0.703%.
In the case of `COc1ccc(C(=O)ON=C2c3ccccc3-c3ccccc32)cc1OC`, the “activity change, negative = inhibition” value is reported as 22.3%.
With `COC(=O)[C@H](Cc1ccccc1)NC(=O)Nc1ccc(OC)cc1` the “activity change, negative = inhibition” value was -8.2%.
For `COc1ccc(NS(=O)(=O)c2ccc(F)cc2F)cn1`, the “activity change, negative = inhibition” value was 38.3%.
In the case of `CC[N+](C)(CC)CCC[n+]1c(-c2ccccc2)c2cc(N)ccc2c2ccc(N)cc21`, the Potency is reported as 1850 nM (active).
In the case of `COc1cccc(C(=O)NNS(=O)(=O)c2ccc(F)cc2)c1`, the “activity change, negative = inhibition” value is reported as 23.1%.
With `O=C(Cn1cc(-c2nnnn2-c2ccc(Cl)cc2)c(=O)c2ccccc21)c1ccccc1` the Potency was 1650 nM (active).
In the case of `N/C(=N\OC(=O)N1c2ccccc2Sc2ccccc21)c1ccc(Br)cc1`, the Potency is reported as 8280 nM (active).
With `Cn1nccc1C(=O)NC1CCCc2c1cnn2-c1ccccc1F` (stereo not given) the “activity change, negative = inhibition” value was -4.57%.
In the case of `CCOc1ccccc1NS(=O)(=O)c1cc2c3c(c1)C(C)C(=O)N3CCC2` (stereo not given), the “activity change, negative = inhibition” value is reported as -22.7%.
For `COc1ccccc1OCCNC(=O)CCNC(=O)c1ccccc1Cl`, the “activity change, negative = inhibition” value was 2.48%.
For `COC(=O)c1ccc(OC(=O)c2cnccn2)cc1`, the “activity change, negative = inhibition” value was 10.3%.
With `O=C(CC(n1cncn1)C(Cl)(Cl)Cl)c1ccc([N+](=O)[O-])cc1` (stereo not given) the activity change, negative = inhibition was -32.2% [at 0.00184 µM].
With `COc1ccc(NC2CCCN(C(=O)c3ccncc3)C2)cc1` (stereo not given) the “activity change, negative = inhibition” value was -18.3%.
In the case of `CC1(C(=O)NNC(=S)NCC2CCCO2)CC1(Cl)Cl` (stereo not given), the “activity change, negative = inhibition” value is reported as -1.58%.
For `CC[n+]1c(C)n(-c2ccccc2)c2ccc(NC(C)=O)cc21`, the Potency was 4650 nM (active).
With `CC1CCc2[nH]c3ccc(C(=O)N(C)CC(=O)Nc4cccc(F)c4)cc3c2C1` (stereo not given) the “activity change, negative = inhibition” value was -27.2%.
In the case of `O=C(c1ccc(-n2cnnn2)cc1)N1CCN(C(c2ccccc2)c2ccccc2)CC1`, the Potency is reported as 2620 nM (active).
With `CC(C)(C)C(=O)Cn1c(NCCO)nc2ccccc21` the “activity change, negative = inhibition” value was 2.22%.
In the case of `O=C(NC1CCCCC1)c1ccc(-c2ccc(Cl)cc2)o1`, the “activity change, negative = inhibition” value is reported as 129%.
For `CC1CC(C)(C)NC(=S)N1CCC(=O)N1CCN(Cc2ccccc2)CC1` (stereo not given), the “activity change, negative = inhibition” value was 9.12%.
For `Cc1ccc(S(=O)(=O)N(CC(=O)NCc2ccco2)c2ccccc2C)cc1`, the “activity change, negative = inhibition” value was -27.1%.
In the case of `Oc1c(C=Nc2cccc3nsnc23)ccc2ccccc12`, the “activity change, negative = inhibition” value is reported as 5.5%.
With `O=[N+]([O-])c1ccc(N2CCN(c3ccc(F)cc3)CC2)cn1` the “activity change, negative = inhibition” value was -14.1%.
With `CCc1ccc(/C=N/NC(=O)c2nnn(-c3nonc3N)c2CN2CCc3ccccc32)cc1` the “activity change, negative = inhibition” value was -24.2%.
For `Cc1cc(OC(=O)c2ccc(OC(C)C)cc2)c([N+](=O)[O-])c(=O)[nH]1`, the “activity change, negative = inhibition” value was -10.1%.
With `O=C(Cc1ccccc1Cl)N1CCOCC1` the “activity change, negative = inhibition” value was 36%.
For `O=C(Cc1ccc(Cl)cc1)NC(=S)Nc1ccccc1O`, the “activity change, negative = inhibition” value was 7.57%.
With `O=C(CN1CCN(C(=O)C2CCCO2)CC1)Nc1c(Cl)cccc1Cl` (stereo not given) the “activity change, negative = inhibition” value was 0.239%.
In the case of `O=C(Nc1ccccc1)C1CCN(C(=O)c2ccc(Br)cc2)CC1`, the “activity change, negative = inhibition” value is reported as -23.3%.
In the case of `COc1ccc(OC)c(NC(=O)Cc2cccs2)c1`, the “activity change, negative = inhibition” value is reported as -3.98%.
For `O=C1CC2(CCN(C(=O)COc3ccc(F)cc3)CC2)Oc2ccccc21`, the “activity change, negative = inhibition” value was -9.25%.
For `Cc1ccc(S(=O)(=O)N2CCN(C)CC2)cc1C(=O)NC1CCCCC1`, the “activity change, negative = inhibition” value was 13.8%.
With `COC(=O)c1cc(NS(=O)(=O)c2ccc3c(c2)c(=O)n(C)c(=O)n3C)cc(C(=O)OC)c1` the “activity change, negative = inhibition” value was 20.2%.
With `CCN(CC)CCOc1ccc2c(c1)C(=NNC(=O)c1ccccn1)c1cc(OCCN(CC)CC)ccc1-2` the Potency was 370 nM (active).
In the case of `Cn1nnnc1SCC(=O)N1CCN(C(c2ccccc2)c2ccccc2)CC1`, the Potency is reported as 9280 nM (active).
Work on `Cc1cc(C)nc(N/N=C/c2ccc([N+](=O)[O-])o2)n1` yielded an activity change, negative = inhibition of -1.43% [at 0.00184 µM].
In the case of `CN1CCN(S(=O)(=O)c2ccc(N3CCN(c4ccccc4O)CC3)c([N+](=O)[O-])c2)CC1`, the Potency is reported as 11700 nM (active).
With `CC(=O)Nc1ccc(NC(=O)CSc2nnnn2-c2ccccc2F)cc1` the “activity change, negative = inhibition” value was 7.75%.
In the case of `Cc1cc(/C=C2/SC(=O)N(CC(=O)N3CCCC3)C2=O)c(C)n1C`, the “activity change, negative = inhibition” value is reported as 5.8%.
With `Cc1ccc(C(=O)NCC(=O)O)cc1S(=O)(=O)N1CCCCC1` the “activity change, negative = inhibition” value was 17.3%.
For `CCn1c(SCC(=O)NCc2ccco2)nnc1-c1ccc(N)cc1`, the “activity change, negative = inhibition” value was 19.4%.
For `CCn1c(=S)sc2c(=O)n(CC(=O)Nc3ccc(OC)cc3)c(C)nc21`, the “activity change, negative = inhibition” value was 33.1%.
In the case of `CCN(CC)c1ccc(NC(=O)CN2CCN(c3ccccn3)CC2)cc1`, the “activity change, negative = inhibition” value is reported as -14.4%.
For `COc1ccc(NC(=O)[C@H](NC(=O)[C@@H]2Cc3ccccc3CN2)c2ccccc2)cc1`, the “activity change, negative = inhibition” value was -16.2%.
For `C=CCn1c(=O)c(C(=O)Nc2ncccc2O)c(O)c2ccccc21`, the “activity change, negative = inhibition” value was 61.6%.
With `CC(=O)c1cccc(NC(=O)c2cc(C)nn2-c2ccccc2)c1` the activity change, negative = inhibition was -2.83% [at 0.00184 µM].
For `CC(C)Oc1ccc(CCc2n[nH]c(=S)n2Cc2ccccc2)cc1`, the Potency was 2080 nM (active).
With `CC1CCCCC1NC(=O)NC(=O)COC(=O)C1=NN(c2ccccc2)C(=O)CC1` (stereo not given) the “activity change, negative = inhibition” value was 3.43%.
